The record followed here is PubChem BioAssay AID488896 (Broad Institute, 2010).

Structures are written as SMILES. About 3,100 (0.97%) of roughly 320,000 compounds were called active. What follows is part of a selection rich in actives, with near analogues and random picks from the rest. Unmarked numbers belong to inactive results.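 Rule for the calls: active = mean replicate inhibition of at least 70% and a set share of replicates each scoring 70 or more; inconclusive = meets just one of the two criteria; inactive = fails both criteria.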

The assay deals with Scavenger receptor class B member 1 (Mus musculus) (UniProt Q61009). Kind of assay: inhibitors of SR-BI mediated HDL lipid uptake, primary screen, ldlA[mSR-BI] cells, fluorescence, single point (AID 488896).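 Note: 0% = median of neutral control wells and 100% = median of positive control wells.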 The following applies: ldlA[mSR-BI] CHO cells, DiI-HDL uptake fluorescence, 3 h; at 12.5 µM; active compounds read high.
Sequence of Scavenger receptor class B member 1 (Mus musculus) (Q61009 whole entry, looked up): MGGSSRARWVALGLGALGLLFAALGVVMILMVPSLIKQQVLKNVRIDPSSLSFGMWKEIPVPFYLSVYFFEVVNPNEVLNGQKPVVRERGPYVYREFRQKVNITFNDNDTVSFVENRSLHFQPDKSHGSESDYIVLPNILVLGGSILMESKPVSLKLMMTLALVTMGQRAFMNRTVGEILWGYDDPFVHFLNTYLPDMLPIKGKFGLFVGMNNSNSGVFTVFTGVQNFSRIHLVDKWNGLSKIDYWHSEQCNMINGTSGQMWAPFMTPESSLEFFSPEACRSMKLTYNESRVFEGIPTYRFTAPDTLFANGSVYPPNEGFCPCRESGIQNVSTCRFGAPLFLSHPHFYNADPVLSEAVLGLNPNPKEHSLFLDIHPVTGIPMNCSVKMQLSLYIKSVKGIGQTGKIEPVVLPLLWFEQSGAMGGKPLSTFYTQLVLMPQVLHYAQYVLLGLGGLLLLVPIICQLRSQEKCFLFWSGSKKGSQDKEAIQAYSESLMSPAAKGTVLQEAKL
For the molecule `CCC(C)C(=O)Nc1ccccc1N1CCN(c2ccc(F)cc2)CC1` (configuration not stated), the inhibition (as a rule, the relative decrease from the control value, in per cent) was 36.3%.
The same measure for `Cc1ccc(C)c(OCC(=O)N2CCN(C(=O)c3ccco3)CC2)c1`: -10.6%; for `COC1=NC2=NCCN2C(OC)=N1`: -7.98%.
The same measure for `COc1ccc(Br)cc1/C=N/NC(=O)c1cccc(S(=O)(=O)N2CCOCC2)c1`: 81.8% (active).
The same measure for `Nc1ccc2[nH]c(=S)sc2c1`: 5.71%; for `Nc1cc2c(cc1Br)-c1ccc(F)cc1C2=O`: 22.3%.
As to `Cc1ccc(C(=O)Nc2ccc3c(c2)OCCO3)cc1S(=O)(=O)N1CCOCC1`, the inhibition was 50.5%.
To `COc1ccc(S(=O)(=O)N2CCCCC2)cc1NC(=O)c1cc([N+](=O)[O-])ccc1N1CCOCC1` belongs 23.2%.
Turning to `COc1cccc(C(=O)Nc2ccc(N3CCN(C(=O)c4ccco4)CC3)cc2)c1`, the inhibition is 36.3%.
Regarding `CCC(=O)c1ccc(OC(=O)/C=C/c2cc(OC)c(OC)c(OC)c2)cc1`, the inhibition is 48.6%.
To `COc1ccc2cc(C(=O)NCC3CCCO3)[nH]c2c1` (configuration not stated) belongs -25.3%; to `CCOc1ccc(OCCSc2nc3ccccc3n2CC(=O)O)cc1`, 71.7% (active).
The same measure for `COc1ccccc1C(=O)c1ccccc1C(=O)c1ccccc1`: 6.29%.
For the molecule `O=S(=O)(Nc1ccc2ccccc2c1)N1CCCCC1`, the inhibition is 1.03%.
To `C[C@]12CCC(=O)C=C1C=CC1C2CC[C@@]2(C)C1CC[C@@]21CCC(=O)O1` (some centres not stated) belongs -3.73%; to `COc1ccc(OC)c(-c2csc(NC(=O)COC(=O)C3CC3)n2)c1`, 29.7%.
In the case of `Cc1cccc(CC2(O)C(=O)Nc3ccccc32)n1` (configuration not stated), the inhibition is -13%.
Take `COc1cc(/C=N/NC(=O)c2ccoc2C)ccc1OCCN1CCCCC1`: the inhibition is 3.01%.
To `CCOc1ccc(S(=O)(=O)N2CCN(C(=O)c3oc4ccccc4c3C)CC2)cc1` belongs -15.2%; to `CC(C)=CCc1ccc(O)c(=O)cc1C(C)C`, 12.4%; to `CCC(=O)Nc1ccccc1N1CCN(S(C)(=O)=O)CC1`, -20.6%.
The same measure for `COc1ccc2sc(-c3ccc(S(C)(=O)=O)cc3)c(C#Cc3cncn3C)c2c1`: 13.9%; for `OCCN1CCN(c2nnc(-c3ccccc3)c3ccccc23)CC1`: 3.57%.
To `COCCN(C(=O)C(C)N1C(=O)c2ccccc2C1=O)c1c(N)n(CC(C)C)c(=O)[nH]c1=O` (configuration not stated) belongs -16.4%; to `CCC(C(=O)OCC(=O)Nc1ccc(C(=O)Nc2ccc(OC)cc2)cc1)c1ccccc1` (configuration not stated), 79.1% (active); to `O=C(Oc1ccccc1Cl)c1ccc(N2CCOCC2)c([N+](=O)[O-])c1`, 1.4%.
On to `COc1ccc(C(=O)NC(=S)Nc2ccccc2N2CCN(S(C)(=O)=O)CC2)cc1OC`, for which the inhibition is 74.4% (active).
